Test results as given in PubChem BioAssay.
Active and inactive are the calls of the source. The rule behind the calls is not given here.

test: inhibition of PAO1 biofilm formation – strain PAO1, LB-PBS medium, absorbance 600 nm, primary screen (AID 1176); note: test concentration not given here; conditions: P. aeruginosa PAO1 growth/biofilm, A600, 12 h; higher = more signal

z-score, inactive:
COCC(=C=CC[C@H](O)c1ccc(OCCO)cc1)C[C@H](O)COCc1ccccc1 0.33, O=C1NC(=O)C2C1C=CC(C(O)c1cc(C(F)(F)F)cc(C(F)(F)F)c1)N2Nc1ccc(Cl)cc1Cl (stereo not given) 1.43, COC(=O)[C@H](Cc1ccccc1)N1CC(/C=C/C2CC2)=C[C@@H]1[C@@H](O)Cc1ccccc1 0.294, NC(=O)NCC#Cc1ccc2c(c1)[C@]1(C(=O)N2)[C@H](C(=O)Nc2nc3ccccc3s2)[C@H]2C(=O)O[C@H](c3ccccc3)[C@H](c3ccccc3)N2[C@@H]1c1ccc(O)cc1 2.87, O=C1O[C@@H](c2ccccc2)[C@@H](c2ccccc2)N2[C@@H](c3ccc(O)cc3)[C@]3(C(=O)Nc4ccc(C#CC5=CCCCC5)cc43)[C@@H](C(=O)N3CCN(c4ncccn4)CC3)[C@H]12 -0.0478, CC(=O)NCCCC[C@@H]1NC(=O)[C@@H]2C[C@H](C(=O)O)[C@H](c3ccc(O)cc3)N2C1=O -0.819, COc1cc(CO)cc(I)c1O[C@H]1C=C(C(=O)NCCO)C[C@@H](NCc2ccccc2F)[C@@H]1O -0.365, O=C1NCC(=O)N2[C@@H]1C[C@@H](C(=O)O)[C@H]2c1ccc(O)cc1 0.463, COC(=O)[C@@]1(Cc2ccc(F)cc2)[C@H]2c3cc(C(=O)N4CCCC4)n(CCF)c3C[C@H]2CN1C(=O)c1ccccc1 0.84, C[C@]1(C(=O)O)c2ccccc2C(=O)N(Cc2ccccc2)[C@H]1c1ccc(CO)cc1 -0.633, CCOC(=O)C[C@H]1[C@H](OC(=O)c2ccc(-c3ccccc3)cc2)[C@@H](NC(=O)C2CCCCC2)c2cc(OCCCO)ccc2N1C(=O)c1ccccc1 0.656, O=C1O[C@@H](c2ccccc2)[C@@H](c2ccccc2)N2[C@@H](c3ccccc3OCCO)[C@]3(C(=O)Nc4ccccc43)[C@@H](C(=O)NC[C@H](O)c3ccccc3)[C@H]12 2.05, C=CC1c2cc(O)c(OC)cc2CCN1Cc1sc2ccccc2c1Cl (stereo not given) -0.227, CC(C)CN1C(=O)[C@@]2(c3ccc([N+](=O)[O-])cc3)CC(=O)N(CC34CC5CC(CC(C5)C3)C4)[C@@H]2c2ccc(CO)cc21 0.146, COCCOC(=O)N1C(=O)[C@@]2(c3cc(C#Cc4ccc(OC)cc4)ccc31)[C@H](C(=O)N1CCN(c3ncccn3)CC1)[C@H]1C(=O)O[C@H](c3ccccc3)[C@H](c3ccccc3)N1[C@@H]2c1ccccc1OCCO 3.8, CCOC(=O)C[C@H]1[C@H](OC(=O)Cc2ccc3c(c2)OCO3)[C@@H](NC(=O)Cc2ccc(OC)cc2)c2cc(OCCCO)ccc2N1C(=O)c1ccccc1 -0.218, [N-]=[N+]=Nc1ccccc1C[C@]1(C(=O)NCc2ccccc2)N=C(c2ccc(OCCCO)cc2)O[C@H]1c1ccccc1 0.811, COC(=O)Cn1c(C(=O)N2CCCC2)cc2c1C[C@H]1CN(C(=O)c3ccccc3)[C@@](Cc3ccc(F)cc3)(C(=O)OC)[C@@H]21 0.756, COc1ccc(NN2C(C(O)c3ccco3)C=CC3C(=O)N(C4CCCCC4)C(=O)C32)cc1 (stereo not given) 0.546, CCCCN1CC=CC23O[C@@H]4C=CCOC(=O)[C@@H]4[C@H]2C(=O)N(C(C)CO)[C@@H]3C1=O (stereo not given in full) -0.456, COc1ccc(NC(=O)O[C@H]2[C@H](OC(=O)Nc3ccc4c(c3)OCO4)[C@@H](OC(=O)Nc3ccc4c(c3)OCO4)[C@@H](OC)O[C@@H]2CO)cc1 2.33, C=CCN1C(=O)[C@]2(CC=C)N=C(c3ccc(OCCCO)cc3)O[C@@H]2c2ccccc21 1.26, CC1CC/C=C\[C@H]2OC34C=CCN(C(C)C)C(=O)[C@H]3N(CCCCCO)C(=O)[C@@H]4C2C(=O)O1 (stereo not given in full) -1.28, COC(=O)[C@@]1(Cc2ccccc2)[C@H]2c3cc(C(=O)N4CCCC4)n(Cc4ccsc4Br)c3C[C@H]2CN1C(=O)c1ccccc1 -0.0703, NCCCCCNC(=O)[C@@H]1C[C@@H]2C(=O)N[C@@H](CCCCN)C(=O)N2[C@@H]1c1cccc(OCCO)c1 -0.105, CCOC(=O)C1=CC[C@@H](c2ccc([N+](=O)[O-])cc2)N(S(=O)(=O)c2ccc(C)cc2)[C@H]1c1ccccc1 0.229, CC(C)c1ccc(NN2C(C(O)c3ccco3)C=CC3C(=O)N(c4ccccc4)C(=O)C32)cc1 (stereo not given) 1.07, COC1(C)CN(Cc2ccccc2Br)[C@H](/C=C/c2ccccc2)[C@H](Cc2ccccc2)O1 (stereo not given in full) 0.331, CC=CC(O)C1C=CC2C(=O)N(C)C(=O)C2N1N1CCCCC1 (stereo not given) 0.378, CCOC(=O)C1=CC[C@@H](c2cc(Cl)ccc2Cl)N(S(=O)(=O)c2ccc(C)cc2)[C@H]1c1ccc(OC)cc1 0.0767, C=C(CCCC)C(=O)CC[C@@H](OC(=O)c1ccccc1-c1ccccc1C(=O)O)c1cccc(OCCO)c1 0.543, CC(C)(C)OC(=O)CC[C@@]1(C(=O)O)N=C(c2ccc(OCCCO)cc2)O[C@@H]1c1ccccc1CN=[N+]=[N-] -0.0988, O=C1C[C@]2(c3ccc([N+](=O)[O-])cc3)C(=O)N(Cc3ccccc3)c3cc(CO)ccc3[C@H]2N1CC12CC3CC(CC(C3)C1)C2 0.848, O=C(CS)NCCCCCCNC(=O)[C@@H]1C[C@@H]2C(=O)N3CCC[C@H]3C(=O)N2[C@@H]1c1cccc(OCCO)c1 0.42, CN(C)CCCCNC(=O)[C@H]1C[C@H]2C(=O)N[C@@H](CCCCN(C)C)C(=O)N2[C@H]1c1cccc(OCCO)c1 -1.48
